Imprint erasure – qHTS Assay for Compounds that Induce Erasure of Genomic Imprints | mouse ES Peg3-LacZ reporter, beta-gal luminescence, 40 h | Potency, µM (top dose mostly 60.7 µM), inactives show at the highest dose activity change, positive = activation, hits mostly activators | 0.02% of 110,000 active | AID 1948, 2009; further: potency means the concentration at half of the fitted maximal effect
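Readout: BetaGlo luminescence (5 min, room temp) for LacZ from the normally silent maternal Peg3 allele in female Peg3LacZ-Neo ES cells. Cells 300/well, 40 h, 37C, 5% CO2. Data normalized per plate to negative controls.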
CRE Fsk mod – Cell signaling CRE-BLA (Fsk stim); 2.5% of 71,000 active; Potency, µM (top dose mostly 38.2 µM), for inactives: top-dose activity change, negative = inhibition, most hits filed as activators; CHO CRE-bla reporter (cAMP response element driving beta-lactamase), forskolin EC10, beta-lactamase ratio; AID 662, 2007; active means well fitted activation curve with a large enough effect in the signal ratio, with a control signal flat, not every such curve was filed as active; inconclusive means small, poorly fitted or top-dose-only effect, or effect the other way, or a change in a side signal; the % refers to the signal ratio; further: potency means the concentration at half of the fitted maximal effect; % of control where 0% means no effect
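qHTS titration format; CRE-bla CHO reporter; stimulus EC10 NKH 477, a water-soluble forskolin. Read: CCF4 460/530 nm ratio. Potency expressed as AC50 for activators or inhibitors.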
Epigenetic mod – qHTS Assay for Epigenetic Modulators | mouse C127i GFP locus derepression, cytometry, 30 h | Potency, µM (highest dose often 46.1 µM), for inactives: top-dose GFP derepression (activation) | 0.09% of 68,000 active; further: % of control where 0% means no effect
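Murine C127i mammary cells carrying a silenced, stably integrated CMV-driven GFP reporter were treated with compound for 30 hours at 37 C. After PBS washes, GFP-positive cells were counted by laser-scanning microplate cytometry.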
IkB signaling – IkB Signaling; ABC-DLBCL IkBa-CBG/CBR dual luciferase ratio, 4 h; response scale: scaled: untreated 0%, proteasome inhibitor 100%; Potency, µM (top dose mostly 57.1 µM), for inactives: at the top dose IkBa stabilization activation; 0.04% of 110,000 active; active means well fitted curve in the direction sought with a large enough effect in the signal ratio, not every such curve was filed as active; inconclusive means small, poorly fitted or top-dose-only effect, or a change in a side signal; the % refers to the signal ratio;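 further: potency means the concentration at half of the fitted maximal effect; the direction sought is a rising ratio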
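Curves were fitted separately to fusion (green), unfused (red) and ratio luminescence, then classed by r2, magnitude and activity. Cells: OCI-Ly3, 4 h compound plus doxycycline at 37C; 10 uM MG-132 defined full response.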
HBB splicing – qHTS Assay for Modulators of Hemoglobin Beta Chain Splicing; HBB splicing reporter cell assay, activation; EGFP reporter with mutant IVS2-654 intron; response scale: normalised to 500 nM splice-correcting PNA; Potency, µM (series often up to 46.1 µM), without a hit: at the highest dose activation, actives largely listed as activators; 0.06% of 65,000 active; further: potency means the concentration at half of the fitted maximal effect; 0% is about no effect
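Compounds were applied for 2 days to HeLa EGFP-654 cells, 500/well in Optimem with 2% FCS. The reporter's EGFP is disrupted by mis-splicing of beta-globin intron IVS2-654. Readout: summed well GFP fluorescence from 488 nm laser scanning; reference was 500 nM antisense […] 654 PNA.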
Active calls of the source: *; ? = inconclusive; . = no result given; [ ] = remark or other dose. This is one part of a sample in which hits are shown more often than they occur. Unless noted, the call rests on the fitted dose curve; in most records, active means well fitted curve in the direction sought with a large enough effect; inconclusive means small, poorly fitted or top-dose-only effect, or another doubt; inactive means no such curve, though single readings can be large; an effect the other way counts as inactive or inconclusive.

SMILES	Imprint erasure	CRE Fsk mod	Epigenetic mod	IkB signaling	HBB splicing
O=C1NC(c2ccco2)Nc2sc3c(c21)CCN(Cc1ccccc1)C3 (centres undefined)	-12%	3.2µM*	.	4%	9%
COc1ncc2nc(-c3cccs3)c(=O)n(CCC#N)c2n1	-15%	7.9µM*	-3%[9.22 µM]	-4%[11.4 µM]	2%
CCOc1ccccc1CNC(=O)c1oc2c(c1C)-c1[nH]ncc1CC2	-16%[10.9 µM]	.	.	-1%	.
COC(=O)C1=C(C)Nc2nc(-c3ccccc3)nn2C1c1ccc(C)o1 (centres undefined)	-18%	13µM*	0%	?	1%
CSc1ccccc1NC(=O)c1c(C)noc1C	-6%	13µM*	3%	-5%	-1%
COc1ccccc1NC(=O)CN1CCC(n2c(C)nc3cc(F)ccc32)CC1	-2%	2µM*	1%	2%	0%[57.5 µM]
CCOC(=O)C1CCCN(C(=O)Cn2ncc3c(C)n(Cc4ccccc4Cl)c(C)c3c2=O)C1 (centres undefined)	-3%[10.9 µM]	.	.	?	.
Cc1ccc(C)c2sc(N3CCN(C(=O)c4ccco4)CC3)nc12	17%[10.9 µM]	.	.	-1%	.
CS(=O)(=O)N1CCN(C(=O)c2csc3ccccc23)CC1	-12%	10µM*	3%	-3%	-1%
COCCn1c(=O)c(-c2ccc(OC)cc2)nc2cnc(Oc3ccc(OC)cc3)nc21	.	?	2%[9.22 µM]	0%[11.4 µM]	3%
CN(Cc1ccccc1)c1ncnc2c1cnn2-c1ccccc1	-28%	10µM*	0%	2%	-2%
Brc1ccc2[nH]c3nc(SCCN4CCOCC4)nnc3c2c1	-22%	2.5µM*	0%	0%	-1%
CC(C)N(Cc1ccccc1)C(=O)C1CCCN(c2ncnc3onc(-c4ccc(F)cc4)c23)C1 (centres undefined)	-6%[10.9 µM]	.	.	?	.
COc1cccc(Cn2c(=O)c(-c3cccc(C#N)c3)nc3cnc(N4CCOCC4)nc32)c1	-1%	0.5µM*	-4%[9.22 µM]	1%[11.4 µM]	0%
CCN(CC)c1nc(C#N)nc(N(CC)CC)n1	6%	10µM*	3%	2%	-3%
CC(C)Cn1c(=O)c2sccc2n2c(CCCC(=O)NCCc3ccc(Cl)cc3)nnc12	-9%[10.9 µM]	.	.	5%	.
C=CCn1c(N)c(C(=O)OC(C)(C)C)c2nc3ccccc3nc21	.	.	-4%[20.6 µM]	.	.
Cc1ccc(Cl)cc1N1CCN(C(=O)c2ccc3c(Cl)c4c(nc3c2)CCCC4)CC1	2%[10.9 µM]	.	.	?	.
CC(=O)c1ccc2c3c(cccc13)C(=O)N(c1c(C)nn(C)c1C)C2=O	2%	?	2%	0%	0%[57.5 µM]
COc1cccc(Cn2c(=O)c(-c3ccccc3)nc3cnc(N(C)C)nc32)c1	.	?	0%[9.22 µM]	-1%[11.4 µM]	0%
O=C(NCc1ccccc1Cl)C(=O)NCC(c1cccs1)S(=O)(=O)c1ccccc1 (centres undefined)	22%[10.9 µM]	.	.	2%	.
COc1cccc(-c2cc(C(F)(F)F)nc(NCc3ccco3)n2)c1	-1%	16%	2%	?	-2%
COc1ccc(CNC(=O)CCc2c(C)c3cc4c(C)c(C)oc4cc3oc2=O)cc1OC	-12%[10.9 µM]	.	.	0%	.
CCn1cc(C(=O)OCc2ccccc2)c(=O)c2ccc(C)nc21	-9%	13µM*	-2%	-2%	-1%
CCc1ccccc1NC(=O)CSc1nc2n[nH]c(C)c2c(=N)n1-c1ccc(OC)cc1	-16%	2.5µM*	1%	?	-2%
SMILES	Imprint erasure	CRE Fsk mod	Epigenetic mod	IkB signaling	HBB splicing
COc1ccc(-c2nnc3sc(-c4cccs4)nn23)cc1OC	9%	2.5µM*	4%	-4%	0%[57.5 µM]
Cc1cc(C)nc(Nc2ccc(N3CCOCC3)cc2)n1	-15%	8%	0%	-3%	5%
Cn1nc(-c2ccccc2F)c2cc(C(=O)N3CCN(c4ccccc4F)CC3)sc21	-9%[10.9 µM]	.	.	?	.
COCCn1c(=O)c(-c2ccc(F)cc2)nc2cnc(Nc3cccc(OC)c3)nc21	?	?	3%[9.22 µM]	-3%[11.4 µM]	20µM*
CCN(CC)c1ccc2cc(-c3nc4ccccc4n3C)c(=O)oc2c1	-23%	?	10µM*	1%	?
CCOc1ccccc1NS(=O)(=O)c1ccc2c(c1)CC(C)N2C(=O)C1CC1 (centres undefined)	-17%[10.9 µM]	.	.	-3%	.

Bioassay records as filed in PubChem BioAssay.
